{
  "source": "PubChem BioAssay (NCATS)",
  "key": {"CP215": {"system": "CP215", "assay": "qHTS profiling for inhibitors of Plasmodium falciparum proliferation (AID 504749); further: nearly all actives have a fitted effect of over 60% in size", "conditions": "P. falciparum in erythrocytes, SYBR Green DNA, 72 h; series mostly up to 28.7 µM", "procedure,_shortened": "(§1)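 Each compound contacts P. falciparum-infected red blood cells for 72 h at 37 C; lysis buffer (Tris, EDTA, saponin, Triton X, SYBR Green I) is added and fluorescence measured next morning; values normalized to controls.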"}, "CP252": {"system": "CP252", "assay": "qHTS profiling for inhibitors of Plasmodium falciparum proliferation (AID 504749)", "conditions": "P. falciparum in erythrocytes, SYBR Green DNA, 72 h; series mostly up to 28.7 µM", "procedure,_shortened": "as §1"}, "CP266": {"system": "CP266", "assay": "qHTS profiling for inhibitors of Plasmodium falciparum proliferation (AID 504749)", "conditions": "P. falciparum in erythrocytes, SYBR Green DNA, 72 h; series mostly up to 28.7 µM", "procedure,_shortened": "as §1"}, "CP297": {"system": "CP297", "assay": "qHTS profiling for inhibitors of Plasmodium falciparum proliferation (AID 504749)", "conditions": "P. falciparum in erythrocytes, SYBR Green DNA, 72 h; series mostly up to 28.7 µM", "procedure,_shortened": "as §1"}, "CP315": {"system": "CP315", "assay": "qHTS profiling for inhibitors of Plasmodium falciparum proliferation (AID 504749)", "conditions": "P. falciparum in erythrocytes, SYBR Green DNA, 72 h; series mostly up to 28.7 µM", "procedure,_shortened": "as §1"}, "JCK": {"system": "JCK", "assay": "qHTS profiling for inhibitors of Plasmodium falciparum proliferation (AID 504749)", "conditions": "P. falciparum in erythrocytes, SYBR Green DNA, 72 h; series mostly up to 28.7 µM", "procedure,_shortened": "as §1"}, "PC15": {"system": "PC15", "assay": "qHTS profiling for inhibitors of Plasmodium falciparum proliferation (AID 504749)", "conditions": "P. falciparum in erythrocytes, SYBR Green DNA, 72 h; series mostly up to 28.7 µM", "procedure,_shortened": "as §1"}, "PC49": {"system": "PC49", "assay": "qHTS profiling for inhibitors of Plasmodium falciparum proliferation (AID 504749)", "conditions": "P. falciparum in erythrocytes, SYBR Green DNA, 72 h; series mostly up to 28.7 µM", "procedure,_shortened": "as §1"}, "[1]": {"target": "Cytochrome P450 3A4 (Homo sapiens) (UniProt P08684)", "sequence (P08684 whole entry, looked up)": "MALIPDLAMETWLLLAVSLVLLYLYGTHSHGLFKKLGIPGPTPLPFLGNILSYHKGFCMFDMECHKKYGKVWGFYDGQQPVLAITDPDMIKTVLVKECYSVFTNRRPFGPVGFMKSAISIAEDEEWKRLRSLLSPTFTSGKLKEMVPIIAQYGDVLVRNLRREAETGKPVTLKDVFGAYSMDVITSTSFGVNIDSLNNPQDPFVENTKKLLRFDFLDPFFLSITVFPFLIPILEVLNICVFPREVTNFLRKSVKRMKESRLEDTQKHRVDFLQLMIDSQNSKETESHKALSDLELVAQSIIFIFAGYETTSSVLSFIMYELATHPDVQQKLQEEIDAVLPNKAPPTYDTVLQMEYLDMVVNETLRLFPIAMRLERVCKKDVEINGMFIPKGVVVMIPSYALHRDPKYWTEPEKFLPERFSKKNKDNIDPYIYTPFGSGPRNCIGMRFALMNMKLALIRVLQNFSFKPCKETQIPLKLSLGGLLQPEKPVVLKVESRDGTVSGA", "assay": "Cytochrome P450 family 3 subfamily A member 4 (CYP3A4) small molecule antagonists: luciferase qHTS assay (AID 1645841; active means well fitted curve in the direction sought with a large enough effect in the repeat runs; an effect the other way counts as inactive or inconclusive)", "procedure,_shortened": "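P450-Glo CYP3A4 enzyme with proluciferin substrate preincubated 10 min with compound at room temperature, then NADPH regeneration 1 h. Luciferin detection reagent added for 20 min; luminescence recorded. Ketoconazole positive control.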"}, "[2]": {"assay": "qHTS profiling of the MIPE4 collection as inhibitors of Plasmodium falciparum (HB3) proliferation (AID 743347; call rule not given here)", "conditions": "P. falciparum HB3 in erythrocytes, SYBR Green DNA, 72 h; at 28.5 µM (top of the series) unless noted", "procedure,_shortened": "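Parasite DNA was quantified by SYBR Green I fluorescence (ex 485, em 535 nm) after overnight lysis in saponin/Triton buffer at room temperature. Cultures at 0.3% parasitemia and 2.5% hematocrit were first exposed to compound for 72 h at 37 C; signals were normalised to artemisinin (0.29 uM) and vehicle wells.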"}, "[3]": {"assay": "Inducers of the Endoplasmic Reticulum Stress Response (ERSR) in human glioma: Validation (AID 504836)", "procedure,_shortened": "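Stably transfected U87-MG glioma cells carrying a GRP78-based luciferase sensor; 16 h compound incubation. Luminescence end-point read 10 min after Bright-Glo addition at room temperature.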"}},
  "note": "Results filed as inconclusive are left out. Entries that show only a call come without a potency. The source made the active and inactive calls. Unless noted, the call rests on the fitted dose curve; in most records, active means well fitted curve in the direction sought with a large enough effect; inconclusive means small, poorly fitted or top-dose-only effect, or another doubt; inactive means no such curve, though single readings can be large; an effect the other way counts as inactive or inconclusive.",
  "data": [
    {"smiles": "C[N+](C)(C)CC(=O)[O-]", "values": [
      {"measurement": "Potency", "setting": "CP215", "value": "inactive"},
      {"measurement": "Potency", "setting": "CP252", "value": "inactive"},
      {"measurement": "Potency", "setting": "CP266", "value": "inactive"},
      {"measurement": "Potency", "setting": "CP297", "value": "inactive"},
      {"measurement": "Potency", "setting": "CP315", "value": "inactive"},
      {"measurement": "Potency", "setting": "JCK", "value": "inactive"},
      {"measurement": "Potency", "setting": "PC15", "value": "inactive"},
      {"measurement": "Potency", "setting": "PC49", "value": "inactive"}
    ]},
    {"smiles": "CCCCNC(C)(C)[P+](=O)O", "values": [
      {"measurement": "outcome", "setting": "[1]", "value": "inactive"}
    ]},
    {"smiles": "CN1c2cc(O)c(N=NC(N)=O)cc2CC1S(=O)(=O)O", "note": "(stereo unspecified)", "values": [
      {"measurement": "growth, % of control", "setting": "[2]", "value": 54.6, "unit": "%"}
    ]},
    {"smiles": "OC(CCN1CCCCC1)(c1ccccc1)C1CCCCC1", "note": "(stereo unspecified)", "values": [
      {"measurement": "outcome", "setting": "[3]", "value": "inactive"}
    ]}
  ]
}
